Most compounds without a hit are left out; they make up all but 2.2% or so of the library.
Ba/F3 V617F tox: reduce viability of Ba/F3 cells dependent on JAK2V617F. Ba/F3 EpoR-JAK2V617F viability, ATP luminescence. inhibition, % at 5.6 µM. 220,000 compounds, 1.1% hits. AID 1446;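 active = inhibition above the campaign mean plus 3 SD over all tested compounds, cut at about 24% in these data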;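 note: cytokine-independent growth of Ba/F3 cells driven by EpoR plus mutant JAK2; 0% = DMSO-treated cells and 100% = JAK inhibitor I control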
aSyn 5UTR inh: MLPCN primary screen, SNCA 5' untranslated region; alpha-synuclein 5'UTR reporter, inhibitor activity; inhibition, % (tested at 7.5 µM); 300,000 compounds, 0.82% hits; AID 1813; in the data active = inhibition above about 60%;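 note: H4 neuroglioblastoma cells stably carrying SNCA 5'UTR luciferase fusion; 0% = DMSO wells and 100% = positive control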
KLF5 inh: inhibitors of KLF5 expression | DLD-1 KLF5 promoter-luciferase reporter, luminescence | inhibition, % at 5 µM | 290,000 compounds, 0.23% hits;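 active = inhibition above a per-plate limit of that plate's mean compound inhibition plus 3 SD, cut at about 60% in these data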;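 note: 0% = DMSO wells and 100% = LY294002 at 200 µM; higher means less KLF5 promoter-driven luciferase light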
IEC-6 tox: IEC-6 cytotoxicity, counter-screen for KLF5 inhibitors; 290,000 compounds, 0.78% hits; luminescence viability; inhibition, % at 5 µM; in the data active = inhibition above about 22%;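 note: 0% = plate median of test compound wells and 100% = cytotoxic reference compound wells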
BaF3 parental: counter-screen for JAK2V617F inhibitors: parental Ba/F3 viability inhibitors | CellTiter-Glo ATP luminescence | inhibition, % at 5.6 µM | 220,000 compounds, 1.1% hits | AID 1486;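 active = inhibition above a per-campaign cutoff, the mean inhibition of all tested compounds plus 3 SD, cut at about 27% in these data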;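 note: 0% = DMSO wells and 100% = JAK Inhibitor I control wells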
APP 5UTR inh: APP translation inhibition | SH-SY5Y APP 5'UTR-luciferase reporter, luminescence | 190,000 compounds, 0.82% hits | inhibition, % at 2 µM;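 active = inhibition above a set limit, derived from the sample mean plus 3 SD, cut at about 45% in these data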
Numbers without * were called inactive; . = not tested or not shown.

SMILES	Ba/F3 V617F tox	aSyn 5UTR inh	KLF5 inh	IEC-6 tox	BaF3 parental	APP 5UTR inh
COc1ccc(-[n+]2c(-c3ccccc3)cc(-c3ccccc3)cc2-c2ccccc2)cc1	.	81*	.	.	.	.
CCC1(OC(=O)CN)C(=O)OCc2c1cc1n(c2=O)Cc2cc3ccccc3nc2-1 (centres undefined)	99*	103*	104*	96*	96*	.
CCOc1ccc(-c2cc(C)[n+](CCO)c(-c3ccc(OCC)cc3)c2)cc1	57*	19	-16	-1	72*	-5
CSc1nnc(C2CCNCC2)n1C	1	-8	4	11	4	-1
CC(=O)OC(C)(C)/C=C/C(=O)[C@](C)(O)[C@H]1[C@H](O)C[C@@]2(C)[C@@H]3CC=C4[C@H](C[C@H](O)C(=O)C4(C)C)[C@]3(C)C(=O)C[C@]12C	101*	.	83*	98*	88*	90*
CN(C)CCNC(=O)c1cccn(Cc2cc(C(F)(F)F)cc(C(F)(F)F)c2)c1=O	1	2	-38	-2	1	5
C#CC[N+]1(C)C2CCC1CC(O)C2 (centres undefined)	0	2	-12	0	4	7
N#CC1=C(N)Oc2cc(O)ccc2C1c1ccc2c(c1)OCO2 (centres undefined)	6	-17	-40	0	9	3
CCc1nn(CC(=O)N2CCC3(CC2)OCCO3)c(=O)c2cccn12	.	6	-2	-8	.	.
CCOc1ccc(-c2cc(C)[n+](CCc3ccc(OC)c(OC)c3)c(-c3ccc(OCC)cc3)c2)cc1	.	44	34	3	.	.
O=c1[nH]c(=O)n(-c2ccccc2)c(O)c1/C=C1/C(c2ccccc2)=Nc2ccccc21	80*	-60	32	55*	68*	68*
C1=C(c2c[nH]c3ccccc23)CCN(Cc2ccccc2)C1	97*	35	7	7	76*	-18
c1ccc2c(CN3CCCCCCC3)c[nH]c2c1	49*	12	-5	-3	38*	0
CC12CC[C@H]3[C@@H](CCC4(O)C[C@H](O)CCC34/C=N/NC(=O)c3ccccc3O)C1(O)CCC2C1=CC(=O)OC1 (some centres undefined)	-2	77*	-26	-2	0	.
O=Cc1cn(Cc2cccc([N+](=O)[O-])c2)c2ccccc12	0	94*	1	3	1	12
CC(=O)Nc1ccc(OC(=O)N2CCCCC2)cc1	-4	69*	-3	1	1	-2
Cc1ccccc1NS(=O)(=O)c1ccc(OCC(=O)N2CCN(C)CC2)cc1	.	2	-24	-1	.	.
NC(=S)c1cn(C2OC(CO)C(O)C2O)c2ncnc(N)c12 (centres undefined)	99*	105*	110*	100*	104*	.
Cc1cccc(Cn2cc(C=O)c3ccccc32)c1	.	68*	-15	3	.	.
CP(C)(=O)CCC(=O)O	11	4	8	-7	36*	-2
Cc1nn(Cc2ccccc2)c(C)c1C=C1C(=O)NC(=O)NC1=O	-3	21	-32	-4	2	7
O=[N+]([O-])c1ccc(CN2CC=C(c3ccccc3)CC2)cc1	.	-2	17	2	.	.
CC12CC[C@H]3[C@@H](CCC4(O)C[C@H](O)CCC34/C=N/NC(=O)c3ccccc3F)C1(O)CCC2C1=CC(=O)OC1 (some centres undefined)	-2	64*	1	-1	3	.
Cc1nn(Cc2ccccc2Cl)c(C)c1C(=O)OCC(=O)NC1CCS(=O)(=O)C1 (centres undefined)	0	5	-1	-1	4	7
CC(=O)OC1CC[C@]2(C#N)[C@H]3CC[C@]4(C)[C@H](C5C=CC(=O)O5)CCC4(O)C3CCC2(O)C1 (some centres undefined)	.	85*	-30	-6	.	.
SMILES	Ba/F3 V617F tox	aSyn 5UTR inh	KLF5 inh	IEC-6 tox	BaF3 parental	APP 5UTR inh
O=c1[nH]c(O)c(/C=C2\C=Nc3ccc(OCc4ccccc4)cc32)c(=O)[nH]1	.	-24	-47	-1	.	.
COC(=O)c1nc(-c2ccc3c(n2)C(=O)C(N)=C(OC)C3=O)c(N)c(-c2ccc(OC)c(OC)c2O)c1C	9	97*	-5	8	9	.
CN1CC=C(c2c[nH]c3ccccc23)CC1	29*	-5	15	-1	61*	-1
CCCCCCCSc1cc(OC)c(CCNC)cc1OC	2	121*	-37	-1	8	-2
CCn1c(NN=O)nc2ccccc21	3	74*	-15	3	7	44
CC(=O)c1cn(Cc2ccccc2C#N)c2ccccc12	46*	-9	-11	16	67*	-4
COc1cccc(CCNCc2c(F)cccc2F)c1	1	4	-20	3	6	8
CC(=O)N(C)CC#CCN1CCCC(CO)C1 (centres undefined)	.	-8	.	.	.	.
C=C1C(=O)O[C@@H]2C[C@@H](C)[C@@H]3C=CC(=O)[C@@]3(C)[C@@H](O)[C@H]12	.	119*	.	.	.	.
O=C1COc2ccc(C(=O)COC(=O)Cc3ccccc3)cc2N1	.	-11	.	.	.	.
COc1ccc(C(=O)C2CCCN(C3CSCCSC3)C2)cc1OC (centres undefined)	3	-2	-22	-2	8	-7
c1ccc2c(CN3CCN(C4CCCCC4)CC3)c[nH]c2c1	-2	2	-2	1	4	6
Nc1ncnc2c1ccn2[C@@H]1O[C@H](CO)[C@@H](O)[C@H]1O	.	107*	.	.	.	.
N#Cc1ccc(Cn2cc(C=O)c3ccccc32)cc1	.	50	-13	3	.	.
COc1ccc(-n2c(CNCCc3ccc(C)cc3)nc3ccccc3c2=O)cc1	.	-24	2	10	.	.
Cc1ccc2[nH]c3c(c2c1)CN(C(=O)CN1C[C@H]2C[C@@H](C1)c1cccc(=O)n1C2)CC3	.	-2	2	5	.	.
CCCCCCC(=O)c1c(O)n(-c2ccc(OC)cc2)c(=O)[nH]c1=O (tested in a mixture with another compound)	-2	-5	-7	-4	0	.
O=Cc1cn(Cc2ccccc2F)c2ccccc12	-2	52	-38	-2	3	17
C=C(C=O)CC1CC(O)[C@]2(C)OC3CC4OC5C[C@]6(C)O[C@]7(C)CCC8OC9C[C@]%10(C)OC%11C(C)=CC(=O)OC%11CC%10OC9C[C@@H](C)C8OC7CC6O[C@]5(C)CC5OC5C4OC3CC2O1 (some centres undefined)	97*	114*	-10	11	97*	96*
CCCCCSc1cc(OC)c(CCNC)cc1OC	3	-34	-12	5	7	2
